Test results taken from PubChem BioAssay.
Activity calls are given as the source filed them.

These molecules were tested against NADPH oxidase 4 (Homo sapiens) (UniProt Q9NPH5) (assay: NOX4-dependent H2O2 signal modulators, primary screen, NOX inhibitor project, cell-based, HEK293-NOX4, tetracycline-induced, Amplex Red fluorescence (AID 1160)). Details: 45 min, higher = more signal, called active from +8 up or from −8 down.
NADPH oxidase 4 (Homo sapiens), sequence (Q9NPH5 whole entry, looked up): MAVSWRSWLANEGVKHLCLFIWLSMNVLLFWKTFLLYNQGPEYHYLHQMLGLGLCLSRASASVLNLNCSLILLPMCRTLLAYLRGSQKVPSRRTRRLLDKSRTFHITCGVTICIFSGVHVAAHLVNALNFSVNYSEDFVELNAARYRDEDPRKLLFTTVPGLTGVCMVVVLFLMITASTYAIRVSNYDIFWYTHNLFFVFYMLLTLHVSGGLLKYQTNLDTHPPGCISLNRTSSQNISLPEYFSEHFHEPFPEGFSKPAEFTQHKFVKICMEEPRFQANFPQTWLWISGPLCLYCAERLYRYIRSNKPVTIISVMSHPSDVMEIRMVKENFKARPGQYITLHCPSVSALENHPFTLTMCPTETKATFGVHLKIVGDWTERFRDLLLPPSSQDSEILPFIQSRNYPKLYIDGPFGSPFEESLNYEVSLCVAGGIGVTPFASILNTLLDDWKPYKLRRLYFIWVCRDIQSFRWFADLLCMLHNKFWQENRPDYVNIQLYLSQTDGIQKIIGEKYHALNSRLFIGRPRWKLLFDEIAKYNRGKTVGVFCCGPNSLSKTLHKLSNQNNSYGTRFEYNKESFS

z-score, inactive:
CC(C)C(=C=CC[C@H](O)c1ccc(OCCO)cc1)C[C@H](O)c1cc(Cl)cc(Cl)c1O -0.473, C=C(COC)/C(=C/C[C@@H](OC(=O)c1ccncc1)c1ccc(OCCO)cc1)c1cnc2ccccc2c1 -0.596, CC(C)CN1C(=O)[C@@]2(c3ccc([N+](=O)[O-])cc3)CC(=O)N(CC34CC5CC(CC(C5)C3)C4)[C@@H]2c2ccc(CO)cc21 -0.981, C=C(CCCC)/C(=C/C[C@@H](OC(C)=O)c1ccc(CO)o1)c1cc(C(=O)OC)ccc1OC -0.832, C=C(C(=O)CC[C@H](OC(=O)c1cccnc1)c1ccc(CO)o1)C(C)C 0.123, CCOc1cc(C(O)C2C=CC3C(=O)N(C4CCCCC4)C(=O)C3N2Nc2ccc(OC)cc2)ccc1O (centres undefined) -3.71, CN(C)CCCNC(=O)[C@@H]1c2ccccc2C(=O)N(CC23CC4CC(CC(C4)C2)C3)[C@H]1c1ccc(CO)cc1 -0.633, NC(=O)N1C(=O)C2C(C1=O)C1C=C(CCCO)C2C(c2cccs2)N1Cc1cc2c(cc1Br)OCO2 (centres undefined) -0.662, [N-]=[N+]=NCc1ccccc1[C@H]1OC(c2ccc(OCCCO)cc2)=N[C@@]1(CCS(=O)(=O)c1ccccc1)C(N)=O 2.23, CC(C)(C)OC(=O)CC[C@]1(C(=O)O)N=C(c2ccc(OCCCO)cc2)O[C@H]1c1ccccc1 0.228, COc1ccc([Si](C)(C)[C@@H]2[C@@H](CCO)O[C@]3(C(=O)N(Cc4cccc(N5C(=O)c6cccc7cccc5c67)c4)c4ccccc43)[C@H]2C)cc1 0.86, COC1(C)CN(Cc2ccccc2Br)[C@H](/C=C/c2ccccc2)[C@H](Cc2ccccc2)O1 (some centres undefined) 0.76, CN(C)C(=O)[C@@]1(Cc2ccccc2N=[N+]=[N-])COC(c2ccc(OCCCO)cc2)=N1 -0.103, CC(C)N1CC=CC23O[C@@H]4C=CCCOC(=O)C4[C@H]2C(=O)N(CCO)[C@@H]3C1=O (some centres undefined) 0.509, C=C[C@@H](C)[C@H](OC(=O)Nc1ccc(SC)cc1)c1ccc(OCCO)cc1 -0.14, COC(=O)[C@@]1(Cc2ccc(OC)cc2)[C@H]2c3cc(C(=O)N(C)C)n(CCc4c[nH]c5ccc(O)cc45)c3C[C@H]2CN1C(=O)c1ccccc1 0.0624, COc1cc2c(cc1OC)CN(C(=O)[C@H]1[C@@H]3C(=O)O[C@@H](c4ccccc4)[C@@H](c4ccccc4)N3[C@@H](c3ccc(OCCO)cc3)[C@]13C(=O)Nc1ccc(C#CCCO)cc13)CC2 0.798, COc1cc(CO)cc(I)c1O[C@H]1C=C(C(=O)NCCO)C[C@@H](N(CC2CCCCC2)C(=O)c2ccc(C(F)(F)F)cc2)[C@@H]1O 0.916, COC(=O)[C@@]1(Cc2ccc(F)cc2)[C@H]2c3cc(C(=O)N4CCCC4)n(CCc4c[nH]c5ccc(OC)cc45)c3C[C@H]2CN1C(=O)c1ccccc1 0.118, COCC(=C=CC[C@H](O)c1ccc(OCCO)cc1)C[C@H](O)COCc1ccccc1 -0.65, CC=CC(O)C1C=CC2C(=O)N(C)C(=O)C2N1N1CCCCC1 (centres undefined) -0.473, [N-]=[N+]=NCc1ccccc1C[C@]1(C(=O)NCC(O)CO)N=C(c2ccc(OCCCO)cc2)O[C@H]1c1ccccc1CN=[N+]=[N-] (some centres undefined) -2.19, NCCCCCCNC(=O)[C@H]1C[C@H]2C(=O)N[C@@H](Cc3ccccc3)C(=O)N2[C@H]1c1ccc(O)cc1 1.38, CCCCC(=C=CC[C@@H](O)c1ccc(OCCO)cc1)C[C@@H](O)COCc1ccccc1 -0.61, O=C(O)[C@]1(Cc2ccccc2)N=C(c2ccc(OCCCO)cc2)O[C@@H]1c1ccccc1 0.674, CC(C)C(=C=CC[C@@H](O)c1ccccc1OCCO)C[C@@H](O)COCc1ccccc1 0.489, O=C1O[C@@H](c2ccccc2)[C@@H](c2ccccc2)N2[C@@H](c3ccc(O)cc3)[C@]3(C(=O)Nc4ccccc43)[C@@H](C(=O)Nc3nc4ccccc4s3)[C@H]12 0.0436, O=C(N1CCCCC1)[C@@]1(Cc2ccccc2)COC(c2ccc(OCCCO)cc2)=N1 -0.936, CO[C@H]1O[C@H](CO)[C@@H](OC(=O)Nc2ccc(C(F)(F)F)cc2)[C@H](OC(=O)Nc2ccc3c(c2)OCO3)[C@H]1OC(=O)Nc1ccc2c(c1)OCO2 -0.99
